# “And” between values parts separate entries of the source, which are not always exact repeats. Identical values can stand only once. Results filed as inconclusive are left out. The source holds several records for some structures; these can differ, active in one and inactive in another. The source made the active and inactive calls. Calls follow the shape of the dose curve; as a rule, active = well fitted inhibition curve with a large enough effect in the repeat runs; inconclusive = weak or mixed curves; inactive = no such curve, though single readings can be large or run the other way. Starred links: 1 amine or outer side, 2 acyl side, 3 side chain; linkers in the order of their positions; H or OH if unused. Positions of bridges follow the written chain, without caps; N, C: chain ends. Non-standard residues stand in square brackets, D forms with d. Residues, ends and D or L forms follow the SMILES beside them. Chains are numbered I, II in the order given. Actinocin(9to1) = Cc1c2oc3c(C)ccc(C(=O)[*:1])c3nc-2c(C(=O)[*:2])c(N)c1=O; NMeV = CN[C@H](C(=O)O)C(C)C; Sar = CNCC(=O)O
# Biological target: Cytochrome P450 2C9 (Homo sapiens) (UniProt P11712)
# Sequence (P11712 whole entry, looked up): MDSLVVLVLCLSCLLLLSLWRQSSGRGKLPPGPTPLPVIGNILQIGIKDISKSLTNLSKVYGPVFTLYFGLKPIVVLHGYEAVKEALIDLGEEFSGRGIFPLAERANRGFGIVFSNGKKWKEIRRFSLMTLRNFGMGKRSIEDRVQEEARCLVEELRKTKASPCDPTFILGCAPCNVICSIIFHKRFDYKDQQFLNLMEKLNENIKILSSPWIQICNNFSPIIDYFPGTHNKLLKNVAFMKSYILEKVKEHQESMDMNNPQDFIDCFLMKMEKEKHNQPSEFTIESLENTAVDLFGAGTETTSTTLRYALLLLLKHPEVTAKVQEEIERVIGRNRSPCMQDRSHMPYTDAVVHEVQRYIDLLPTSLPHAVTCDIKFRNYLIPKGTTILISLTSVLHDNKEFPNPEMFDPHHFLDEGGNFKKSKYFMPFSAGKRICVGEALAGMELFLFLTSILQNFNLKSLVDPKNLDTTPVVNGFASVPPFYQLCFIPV
# Assay: Cytochrome P450 Family 2 Subfamily C Member 9 (CYP2C9) small molecule antagonists: luciferase reporter qHTS assay (AID 1671198)
# Conditions: P450-Glo CYP2C9 enzyme assay, luciferin luminescence; series mostly up to 115 µM
# In short: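 P450-Glo proluciferin substrate with CYP2C9 enzyme; 10 min RT preincubation, then NADPH regeneration 1 h at 37C; luciferin detection reagent 20 min RT, luminescence in relative luminescence units.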
# Also: nearly all actives have a fitted effect of over 50% in size.
# Potency is read from the fitted curve at half-maximal effect.
row,SMILES,Potency
1,CC(COc1ccccc1)N(CCCl)Cc1ccccc1 (stereo unspecified),28.6 µM (active) and 22.4 µM (active) and 12.3 µM (active)
2,C#CC(C)(CC)OC(=O)c1ccccc1C(=O)O (stereo unspecified),inactive
3,[Cl][In]([Cl])[Cl],inactive
4,Oc1ccc(Cl)cc1Cc1cc(Cl)ccc1O,8.11 µM (active) and 5.64 µM (active) and 4.9 µM (active)
5,CCOC(=O)C(C)C(C)=O (stereo unspecified),inactive
6,CC(C)C(=O)c1c(C(C)C)nn2ccccc12,inactive
7,C=C(C)C1CC=C(C)C(OC(C)=O)C1 (stereo unspecified),inactive
8,CO[Si](OC)(OC)c1ccccc1,inactive
9,CCN(CC)c1ccc2c(C)cc(=O)oc2c1,inactive
10,O=C(Oc1ccccc1)c1ccccc1O,35.6 µM (active) and 24.5 µM (active)
11,O=C(O)CCc1ccccc1,inactive
12,O=Nc1ccc(Nc2ccccc2)cc1,14.2 µM (active) and 28.3 µM (active)
13,NC(N)=Nc1nc(CSCC/C(N)=N/S(N)(=O)=O)cs1,inactive
14,NNCCc1ccccc1,25.3 µM (active) and 17.4 µM (active)
15,Cc1cccc(O)c1C,inactive
16,C=CC(=O)OCCCCCCOC(=O)C=C,64.1 µM (active) and 56.4 µM (active)
17,Cc1cc(C(C)(C)C)c(O)c(C(C)(C)C)c1,35.7 µM (active) and inactive
18,O=S(=O)(O)c1ccc2nc(-c3ccccc3)[nH]c2c1,33.9 µM (active) and 19.5 µM (active)

row,SMILES,Potency
1,COC(=O)/C=C/c1ccccc1,inactive
2,CCC[C@H](N[C@@H](C)C(=O)N1[C@H](C(=O)O)C[C@@H]2CCCC[C@@H]21)C(=O)OCC,inactive
3,COc1nc(C)nc(Cl)c1NC1=NCCN1,inactive
4,C=C(C)C(=O)O,inactive
5,CC(C)(O)CCC(C)(C)O,inactive
6,"Cc1c2oc3c(C)ccc(C(=O)N[C@@H]4C(=O)N[C@H](C(C)C)C(=O)N5CCC[C@H]5C(=O)N(C)CC(=O)N(C)[C@@H](C(C)C)C(=O)O[C@@H]4C)c3nc-2c(C(=O)N[C@@H]2C(=O)N[C@H](C(C)C)C(=O)N3CCC[C@H]3C(=O)N(C)CC(=O)N(C)[C@@H](C(C)C)C(=O)O[C@@H]2C)c(N)c1=O (I: T[dV]P[Sar][NMeV] / II: T[dV]P[Sar][NMeV]; ester I:1-I:C, II:1-II:C; linker I:N-II:N via Actinocin(9to1))",inactive
7,CC(C)(C)c1ccc(O)c(C(C)(C)C)c1,12.6 µM (active) and 11.2 µM (active)
8,Cc1cc(Cc2cc(C)cc(C(C)(C)C)c2O)c(O)c(C(C)(C)C)c1,3.57 µM (active) and 3.56 µM (active)
9,CC1=CC(=O)c2ccccc2C1=O,22.4 µM (active) and 13.8 µM (active)
10,CC(C)CCCCCCc1ccc(O)cc1,9.1 µM (active) and 12.6 µM (active)
11,Nc1nc(=S)c2[nH]cnc2[nH]1,38.9 µM (active) and 71 µM (active) and 30.9 µM (active)
12,NC(=Nc1ccccc1)Nc1ccccc1,89.4 µM (active) and inactive
13,C1COC(NC(C2CC2)C2CC2)=N1,inactive
14,CCCCOCCOC(=O)c1ccccc1C(=O)OCCOCCCC,6.95 µM (active) and 7.1 µM (active)
15,CC(=O)Nc1ccc(C(=O)CCl)cc1,63.3 µM (active)
16,NC(N)=NC(=O)Cc1c(Cl)cccc1Cl,inactive
17,CCC(=O)/C=C/C1C(C)=CCCC1(C)C (stereo unspecified),31.7 µM (active)
18,BrC1CCC(Br)C(Br)CCC(Br)C(Br)CCC1Br (stereo unspecified),10.7 µM (active)

# Biological target: Cytochrome P450 1A2 (Homo sapiens) (UniProt P05177)
# Sequence (P05177 whole entry, looked up): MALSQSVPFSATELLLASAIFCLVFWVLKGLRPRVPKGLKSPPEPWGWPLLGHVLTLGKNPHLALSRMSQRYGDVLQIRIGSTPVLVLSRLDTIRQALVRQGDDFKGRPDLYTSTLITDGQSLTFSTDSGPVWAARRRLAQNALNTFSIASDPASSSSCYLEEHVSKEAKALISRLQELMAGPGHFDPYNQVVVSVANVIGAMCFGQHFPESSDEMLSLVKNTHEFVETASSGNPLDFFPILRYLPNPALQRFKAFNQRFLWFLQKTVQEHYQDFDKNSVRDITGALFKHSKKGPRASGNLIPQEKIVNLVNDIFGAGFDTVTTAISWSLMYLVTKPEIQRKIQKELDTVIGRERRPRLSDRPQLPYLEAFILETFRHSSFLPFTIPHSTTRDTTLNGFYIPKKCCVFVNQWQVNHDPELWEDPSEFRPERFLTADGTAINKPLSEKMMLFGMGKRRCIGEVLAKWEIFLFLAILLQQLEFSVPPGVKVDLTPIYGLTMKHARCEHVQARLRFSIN
# Assay: Cytochrome P450 Family 1 Subfamily A Member 2 (CYP1A2) small molecule antagonists: luciferase reporter qHTS assay (AID 1671199)
# Conditions: P450-Glo CYP1A2 enzyme, luciferin luminescence, 1 h; series mostly up to 53 µM
# In short: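 Luminescence from luciferin formed by CYP1A2 from a proluciferin substrate, read 20 min after detection reagent. Compound was pre-incubated 10 min with enzyme-substrate, and reaction started with NADPH regeneration solution for 1 h at room temperature; furafylline control.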
row,SMILES,Potency
1,CC(COc1ccccc1)N(CCCl)Cc1ccccc1 (stereo unspecified),inactive
2,C#CC(C)(CC)OC(=O)c1ccccc1C(=O)O (stereo unspecified),inactive
3,[Cl][In]([Cl])[Cl],37.7 µM (active)
4,CCOC(=O)C(C)C(C)=O (stereo unspecified),35.8 µM (active)
5,CC(C)C(=O)c1c(C(C)C)nn2ccccc12,2.57 µM (active)
6,C=C(C)C1CC=C(C)C(OC(C)=O)C1 (stereo unspecified),inactive
7,CCN(CC)c1ccc2c(C)cc(=O)oc2c1,2.02 µM (active) and 2.83 µM (active)
8,O=C(Oc1ccccc1)c1ccccc1O,35.7 µM (active) and 35.6 µM (active) and 28.8 µM (active)
9,O=C(O)CCc1ccccc1,inactive
10,O=Nc1ccc(Nc2ccccc2)cc1,16 µM (active) and 28.3 µM (active)
11,NC(N)=Nc1nc(CSCC/C(N)=N/S(N)(=O)=O)cs1,inactive
12,Cc1cccc(O)c1C,46.1 µM (active)
13,C=CC(=O)OCCCCCCOC(=O)C=C,28.6 µM (active) and 31.7 µM (active)
14,Cc1cc(C(C)(C)C)c(O)c(C(C)(C)C)c1,inactive
15,COC(=O)/C=C/c1ccccc1,15.9 µM (active) and 28.3 µM (active)
16,CCC[C@H](N[C@@H](C)C(=O)N1[C@H](C(=O)O)C[C@@H]2CCCC[C@@H]21)C(=O)OCC,17.4 µM (active) and inactive
17,COc1nc(C)nc(Cl)c1NC1=NCCN1,inactive
18,C=C(C)C(=O)O,inactive
19,CC(C)(O)CCC(C)(C)O,inactive
20,"Cc1c2oc3c(C)ccc(C(=O)N[C@@H]4C(=O)N[C@H](C(C)C)C(=O)N5CCC[C@H]5C(=O)N(C)CC(=O)N(C)[C@@H](C(C)C)C(=O)O[C@@H]4C)c3nc-2c(C(=O)N[C@@H]2C(=O)N[C@H](C(C)C)C(=O)N3CCC[C@H]3C(=O)N(C)CC(=O)N(C)[C@@H](C(C)C)C(=O)O[C@@H]2C)c(N)c1=O (I: T[dV]P[Sar][NMeV] / II: T[dV]P[Sar][NMeV]; ester I:1-I:C, II:1-II:C; linker I:N-II:N via Actinocin(9to1))",inactive
21,CC(C)(C)c1ccc(O)c(C(C)(C)C)c1,35.4 µM (active) and 56.4 µM (active)
22,Cc1cc(Cc2cc(C)cc(C(C)(C)C)c2O)c(O)c(C(C)(C)C)c1,25.3 µM (active)
23,CC(C)CCCCCCc1ccc(O)cc1,28.8 µM (active)
24,Nc1nc(=S)c2[nH]cnc2[nH]1,30.9 µM (active) and 35.6 µM (active)
25,NC(=Nc1ccccc1)Nc1ccccc1,50.2 µM (active) and inactive
26,C1COC(NC(C2CC2)C2CC2)=N1,inactive
27,CCCCOCCOC(=O)c1ccccc1C(=O)OCCOCCCC,19.6 µM (active) and 15.9 µM (active)
28,CC(=O)Nc1ccc(C(=O)CCl)cc1,31.7 µM (active)
29,CCC(=O)/C=C/C1C(C)=CCCC1(C)C (stereo unspecified),inactive and 25.2 µM (active)
30,BrC1CCC(Br)C(Br)CCC(Br)C(Br)CCC1Br (stereo unspecified),inactive

# Reference: PubChem BioAssay (Tox21)
